Assay [1] can be described thus: qHTS assay to identify small molecule agonists of the vitamin D receptor (VDR) signaling pathway - cell viability counter screen (AID 743224). Further: series mostly up to about 63 µM; on the % scale 0 is the no-effect control and ±100 the full control effect; nearly all actives have a fitted effect of over 50% in size. Put shortly:
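Here cell health was gauged by luminescent ATP detection (CellTiter-Glo, 30 min RT) in VDR-bla cells that had been incubated with test compounds for 16 h at 37C and 5% CO2.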
(qHTS replaces the single test concentration by a dilution series.)

A short description of assay [2]: qHTS assay to identify small molecule antagonists of the vitamin D receptor (VDR) signaling pathway - cell viability counter screen (AID 743225). Further: on the % scale 0 is the no-effect control and ±100 the full control effect; nearly all actives have a fitted effect of over 50% in size. Put shortly: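 Compounds were pinned onto VDR-bla HEK 293T cells together with 1-alpha,25-dihydroxyvitamin D3 at 3 nM final. After 16 h at 37C and 5% CO2 plus the reporter readout, cell viability was measured by CellTiter-Glo luminescence (30 min, room temperature).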

Assay [3] is described as follows: qHTS assay to identify small molecule agonists of the NFkB signaling pathway (AID 1159509; active means well fitted curve in the direction sought with a large enough effect in the signal ratio in the repeat runs, not every such curve was filed as active; the % refers to the signal ratio; further: series mostly up to about 61 µM; on the % scale 0 is the no-effect control and ±100 the full control effect). Put shortly:
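ME-180 NFkB-bla, 2,000 cells/well, overnight plating; cpd pinned in DMSO, 5 h 37 C; B/G FRET substrate 1.5 h RT; ex 405, em 460/530 nm.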

Assay [4] can be described thus: qHTS assay to identify small molecule agonists of the NFkB signaling pathway - cell viability counter screen (AID 1159515; calls by dose curve; further: series mostly up to about 61 µM; on the % scale 0 is the no-effect control and ±100 the full control effect; nearly all actives have a fitted effect of over 55% in size). The essentials:
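5 hr compound treatment of NFkB-bla ME-180 cells (2,000/well, seeded overnight beforehand), followed by reporter substrate for 1.5 hr. CellTiter-Glo added afterward; luminescence after 30 min RT.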

Assay [5] is described as follows: qHTS assay to identify small molecule agonists of the endoplasmic reticulum stress response signaling pathway (AID 1159516; active means well fitted activation curve with a large enough effect in the signal ratio in the repeat runs, not every such curve was filed as active; the % refers to the signal ratio; further: on the % scale 0 is the no-effect control and ±100 the full control effect). Put shortly: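 Reporter HeLa cells (ESRE-beta-lactamase) underwent 5 hr compound incubation at 37 C and 5% CO2 in quantitative HTS format. Detection followed 2 hr of FRET substrate loading at room temperature.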
Assay [6] can be described thus: qHTS assay to identify small molecule agonists of the endoplasmic reticulum stress response signaling pathway - cell viability counter screen (AID 1159517; calls by dose curve;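 further: HeLa cells carrying an ER stress response element beta-lactamase reporter; series mostly up to about 61 µM; on the % scale 0 is the no-effect control and ±100 the full control effect; nearly all actives have a fitted effect of over 50% in size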). Put shortly: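 ESRE-bla HeLa cells, 1,500 per well, seeded overnight then treated with compounds for 5 hr at 37 C. After the beta-lactamase read, viability in the same wells is measured by CellTiter-Glo luminescence after 30 min at room temperature.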

The nature of assay [7]: qHTS assay to identify small molecule antagonists of the retinoid-related orphan receptor gamma (ROR-gamma) signaling pathway - cell viability counter screen (AID 1159520). Further: on the % scale 0 is the no-effect control and ±100 the full control effect; nearly all actives have a fitted effect of over 50% in size. Put shortly: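 Tet-on ROR gamma CHO cells were given compounds for 2 hr, then doxycycline hyclate at 1 uM final, and incubated 16 hr at 37 C. Viability was measured as ATP content by CellTiter-Glo luminescence.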

Assay [8] concerns the target Nuclear receptor ROR-gamma (Homo sapiens) (UniProt P51449). As to the kind of experiment: qHTS assay to identify small molecule antagonists of the retinoid-related orphan receptor gamma (ROR-gamma) signaling pathway (AID 1159521). Put shortly:
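Test compounds were applied to Tet-on RORγ CHO cells 2 h ahead of doxycycline hyclate (1 uM final). Luciferase reporter activity was quantified by luminescence after 16 h at 37 C and 5% CO2.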

Assay [9] is described as follows: qHTS assay to identify small molecule agonists of the AP-1 signaling pathway - cell viability counter screen (AID 1159525; calls by dose curve; further: nearly all actives have a fitted effect of over 55% in size). The essentials:
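AP-1-bla ME-180 cells in Opti-MEM with 0.5% dialyzed FBS, compound exposure 5 h at 37 C in 15-point titration. Viability read in the same wells as ATP content by CellTiter-Glo luminescence, normalised to tetra-n-octylammonium bromide and DMSO controls.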

Assay [10] can be described thus: qHTS assay to identify small molecule agonists of the AP-1 signaling pathway (AID 1159526; calls by dose curve; further: on the % scale 0 is the no-effect control and ±100 the full control effect).
The target in assay [11] is Retinoic acid receptor RXR-alpha (Homo sapiens) (UniProt P19793). As to the kind of experiment: qHTS assay to identify small molecule agonists of the RXR signaling pathway (AID 1159527; calls by dose curve; further: on the % scale 0 is the no-effect control and ±100 the full control effect; nearly all actives have a fitted effect of over 35% in size). The essentials: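 Using 9-cis retinoic acid as the reference agonist, chemicals were tested in HEK 293T cells […] for 16 hr; substrate loading lasted 2 hr at room temperature.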

Assay [12] is described as follows: qHTS assay to identify small molecule agonists of the RXR signaling pathway - cell viability counter screen (AID 1159529). Put shortly: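 Compounds dissolved in DMSO were pinned onto HEK 293T cells carrying a beta-lactamase reporter under RXR-alpha control and incubated 16 hr. Cytotoxicity was then quantified by CellTiter-Glo luminescence.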
Assay [13] is described as follows: qHTS assay to identify small molecule antagonists of the retinoid acid receptor (RAR) signaling pathway - cell viability counter screen (AID 1159551). Further: on the % scale 0 is the no-effect control and ±100 the full control effect; nearly all actives have a fitted effect of over 35% in size. Put shortly: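 Seed C3RL4 cells; next day add compound, then retinol to 1 uM final; incubate 6 h at 37 C; add CellTiter-Glo; read luminescence after 30 min at RT.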
Assay [14] in a line: qHTS assay to identify small molecule antagonists of the retinoic acid receptor (RAR) signaling pathway (AID 1159552). Put shortly:
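Test chemicals and DMSO controls were pin-transferred onto C3RL4 cells a day after seeding; retinol (1 uM final) followed at once. Luminescent reporter output was quantified after 6 hr of co-incubation and 30 min with detection reagent.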

Assay [15] is described as follows: qHTS assay to identify small molecule agonists of the retinoic acid receptor (RAR) signaling pathway (AID 1159553). Further: potency means the concentration at half of the fitted maximal effect. The essentials: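 Activation of retinol signaling was monitored via a RARE luciferase reporter in C3RL4 cells. After 6 hr compound treatment at 37 C, detection reagent was added for 30 min at room temperature before luminescence reading.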
Assay [16] can be described thus: qHTS assay to identify small molecule antagonists of the estrogen related receptor (ERR) signaling pathway - cell viability counter screen (AID 1224818).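 Further: series mostly up to about 46 µM; viability measured after 17.5 h of compound exposure; on the % scale 0 is the no-effect control and ±100 the full control effect.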 Put shortly: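 In the same ERR cell assay, compound-treated wells (17.5 h, 37 C) were multiplexed with a fluorogenic viability reagent, CellTiter-Fluor, read after 30 min to flag cytotoxic substances.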
Assay [17] is described as follows: qHTS assay to identify small molecule antagonists of the estrogen related receptor (ERR) signaling pathway (AID 1224819). Put shortly: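 qHTS in ERR cells, 2,000/well, 1536 format. Cpd (DMSO) added after 6 h settle, 18 h 37 C. One-Glo luminescence, 30 min RT.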
The nature of assay [18]: qHTS assay to identify small molecule agonists of the estrogen related receptor (ERR) signaling pathway (AID 1224820). Further: potency means the concentration at half of the fitted maximal effect. The essentials:
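Cells: ERR line from NTP, 2,000/well. Pre-incubation 6 h, 37 C/5% CO2. Compound (DMSO) pin transfer, 18 h 37 C. One-Glo, 30 min RT, luminescence.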

Assay [19] has as its system estrogen-related receptor alpha (ERRalpha) with PGC-1alpha coactivator, human. As to the kind of experiment: qHTS assay to identify small molecule antagonists of the estrogen related receptor signaling pathway with the pleiotropic PPARgamma coactivator (PGC) (AID 1224821; calls by dose curve). Put shortly: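 Luminescent read-out (One-Glo, 30 min at room temperature) following 18 h treatment of PGC/ERR cells at 37 C with compounds delivered in DMSO. Cells had settled 6 h at 37 C/5% CO2 before dosing.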

Assay [20] is described as follows: qHTS assay to identify small molecule antagonists of the estrogen related receptor signaling pathway with the pleiotropic PPARgamma coactivator (PGC) cell viability counter screen (AID 1224822). The essentials: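 Compounds in DMSO, with positive and negative controls, were applied to PGC/ERR cells (2,000/well) and left 17.5 h at 37 C before CellTiter-Fluor detection.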

SMILES strings stand for the structures. Where “and” joins values, the source holds several entries; their conditions need not be identical. Equal values may be shown once. Records with an inconclusive call do not appear. A number with no mark means an inactive call. Calls of active or inactive are those of the source. Unless noted, the call rests on the fitted dose curve; in most records, active means well fitted curve in the direction sought with a large enough effect in the repeat runs; inconclusive means weak or mixed curves; inactive means no such curve, though single readings can be large; an effect the other way counts as inactive or inconclusive.

Sequence of Retinoic acid receptor RXR-alpha (Homo sapiens) (P19793 whole entry, looked up): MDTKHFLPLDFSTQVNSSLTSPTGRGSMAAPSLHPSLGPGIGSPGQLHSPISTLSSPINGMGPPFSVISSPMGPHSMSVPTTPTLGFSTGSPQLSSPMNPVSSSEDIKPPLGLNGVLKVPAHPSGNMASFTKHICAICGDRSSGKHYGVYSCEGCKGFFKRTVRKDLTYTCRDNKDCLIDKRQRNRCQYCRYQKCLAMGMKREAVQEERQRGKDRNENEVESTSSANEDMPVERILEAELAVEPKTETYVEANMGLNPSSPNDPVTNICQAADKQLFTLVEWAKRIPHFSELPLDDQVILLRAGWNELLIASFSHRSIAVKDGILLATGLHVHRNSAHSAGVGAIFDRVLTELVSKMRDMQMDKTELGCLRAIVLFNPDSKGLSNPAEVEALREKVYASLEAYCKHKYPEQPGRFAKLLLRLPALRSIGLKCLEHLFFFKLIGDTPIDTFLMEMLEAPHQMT

Regarding `OC[C@@H](O)[C@H](O)[C@H](O)[C@@H](O)CO`, the Potency entry in assay [1], in assay [2], in assay [6], in [7], in assay [8] and in [9] was “inactive” in each case. Moreover, the Potency result in assay [10], in assay [11], in assay [12], in [13], in assay [14] and in assay [15] was “inactive” throughout. In addition, the result in assay [3], in assay [4] and in assay [5] was inactive.

For the compound `O=c1c(-c2ccc(O)cc2)coc2cc(O)ccc12`, the Potency result in assay [1], in [2], in assay [6], in assay [7], in assay [8] and in assay [9] was “inactive” throughout. Further, the Potency result in assay [10], in assay [11], in assay [12], in [13], in [14] and in assay [17] was “inactive” in each case. Moreover, the Potency result in [19] was “inactive”. The compound was classed as inactive in assay [3], in assay [4], in assay [5], in assay [16] and in assay [20]. The Potency in [15] is 2.41 µM (active) and 12.2 µM (active); in [18] it was 15.5 µM (active).

In the case of `O=[N+]([O-])c1cccc(Cl)c1`, the Potency result in [1], in assay [2], in assay [6], in assay [7], in assay [8] and in [9] was “inactive” each time. Further, the Potency entry in assay [10], in assay [11], in [12], in assay [13], in assay [14] and in [15] was “inactive” in each case. The compound was classed as inactive in assay [3], in assay [4] and in [5].

Take `Nc1nc2ncc(CNc3ccc(C(=O)N[C@@H](CCC(=O)O)C(=O)O)cc3)nc2c(=O)[nH]1`: the Potency entry in assay [1], in assay [2], in assay [6], in [7], in assay [8] and in assay [9] was “inactive” each time. For the same compound, the Potency result in assay [10], in [11], in assay [12], in assay [13], in [14] and in [15] was “inactive” in each case. Besides, the compound was called inactive in assay [3], in [4] and in [5].

Take `NCCNCCNCCNCCN`: the Potency entry in assay [1], in assay [2], in [7], in assay [8], in assay [9] and in assay [10] was “inactive” throughout. For the same compound, the Potency entry in assay [11], in assay [12] and in assay [13] was “inactive” in each case. The result in assay [3], in assay [4] and in assay [5] was inactive. The activity change, negative = cytotoxicity in [6] was 18.7% [at 6.95 µM].

Turning to `CC(=O)[C@@]1(O)CC[C@H]2[C@@H]3CCC4=CC(=O)CC[C@]4(C)[C@H]3CC[C@@]21C`, the Potency entry in assay [1], in assay [2], in assay [6], in [7], in assay [8] and in assay [9] was “inactive” each time. The Potency entry in [10], in assay [12], in [13], in assay [14] and in assay [15] was “inactive” in each case. Moreover, the compound was classed as inactive in assay [3], in assay [4], in assay [5], in assay [16] and in assay [20].

As to `CN(CCOc1ccc(CC2SC(=O)NC2=O)cc1)c1ccccn1` (centres undefined), the result in assay [3], in assay [4] and in assay [5] was inactive. Moreover, the Potency entry in assay [6], in [7], in assay [8], in assay [9], in assay [10] and in assay [12] was “inactive” in each case. For the same compound, in assay [13], the Potency entry was “inactive”.

Regarding `NC(=O)NNc1ccccc1`, the Potency result in assay [1], in [2], in assay [6], in [7], in assay [8] and in [9] was “inactive” throughout. Also, the Potency result in [10], in [11], in assay [12], in assay [13], in [14] and in [15] was “inactive” each time. In addition, the call in assay [3], in assay [4] and in assay [5] was inactive.

Consider `CCCCOCCO`, for which the Potency entry in [1], in assay [2], in assay [6], in assay [7], in assay [8] and in assay [9] was “inactive” each time. In addition, the Potency entry in [10], in assay [11], in [12], in [13], in assay [14] and in assay [15] was “inactive” throughout. Besides, the compound was classed as inactive in assay [3], in assay [4] and in assay [5].

The record behind these values is PubChem BioAssay (Tox21).
